Sm TGR block – blocks Schistosoma mansoni thioredoxin glutathione reductase | Q962Y6 | purified TGR, DTNB reduction, TNB absorbance 405 nm | Potency, µM (highest dose often 114 µM), for inactives: at the top dose activity change, negative = inhibition, hits mostly inhibitors | 360,000 compounds, 3% hits; note: % is set by controls: 0 for no effect and ±100 for the full control effect; nearly all actives have a fitted effect of over 60% in size
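First, TGR (20 nM dispensed) and NADPH were mixed with compound. Second, a 15 min room-temperature incubation followed. Third, further NADPH and then DTNB were added to start the reaction. Finally, TNB absorbance was monitored kinetically.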
Pf growth 96h – P. falciparum growth inhibition at 96 hour, primary screen for plastid delayed-death inhibitors; 320,000 compounds, 6.9% hits; Potency, µM (doses to about 28.7 µM), for the others: top-dose activity change, negative = inhibition, actives largely listed as inhibitors; P. falciparum luciferase reporter growth, 96 h; note: % is set by controls: 0 for no effect and ±100 for the full control effect
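Infected RBCs, 2% Hct / 0.05% parasitemia final; luciferase-reporter P. falciparum; cpd 96 h, 37 C, 5% CO2; luciferase detection reagent; luminescence.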
SARS PLP yeast – inhibitors of SARS-CoV papain-like protease in yeast | S. cerevisiae expressing SARS-CoV PLpro, growth rescue | Potency, µM (series often up to 32.9 µM), for inactives: top-dose activity, positive = growth rescue, usual class: activators | 330,000 compounds, 0.19% hits | AID 485353; calls by dose curve; note: 0% is about no effect; nearly all actives have a fitted effect of over 55% in size
Pf growth 48h – P. falciparum growth inhibition at 48 hours (one generation). P. falciparum luciferase growth in erythrocytes, 48 h. 310,000 compounds, 5.9% hits. Potency, µM (doses to about 28.7 µM), for inactives: top-dose activity change, negative = inhibition, actives largely listed as inhibitors; note: % is set by controls: 0 for no effect and ±100 for the full control effect
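Cell-based growth assay: transgenic P. falciparum expressing firefly luciferase, cultured in red cells within RPMI 1640 containing 0.5% w/v Albumax, 24 mM bicarbonate and gentamycin. A drop in luciferase activity indicates inhibition.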
* hit, by the source's call; [ ] = dose if it differs, or a comment. Hits are enriched below; roughly 12% of the tested compounds scored in any of these assays. Unless noted, calls come from the whole dose curve; as a rule, active = well fitted curve in the direction sought with a large enough effect; inconclusive = small, poorly fitted or top-dose-only effect, or another doubt; inactive = no such curve, though single readings can be large; an effect the other way counts as inactive or inconclusive. Potency is the fitted concentration of half-maximal effect.

Results for Cc1nc2sccn2c(=O)c1CCN1CCC(=C(c2ccc(F)cc2)c2ccc(F)cc2)CC1 ?
Sm TGR block: -3.4%; Pf growth 96h: 10.4µM*; SARS PLP yeast: -1.6%; Pf growth 48h: 10.4µM*

What do the screens show for `Cc1ccc(-c2c(CN3CCN(c4cccc(C)c4C)CC3)csc2C)cc1`?
Sm TGR block: 6.9%

How did CC1CCCCC12NC(=O)N(CC(=O)N1CCN(c3ncccn3)CC1)C2=O (configuration not stated) do in these assays?
Sm TGR block: -2.1%; Pf growth 96h: 41.5%; SARS PLP yeast: 9.4%; Pf growth 48h: 8.1%

How did Cc1ccc(OCC(=O)Nc2ccc3c(c2)C(=O)NC3=O)cc1 do in these assays?
Sm TGR block: -5.6%; Pf growth 96h: inconclusive; SARS PLP yeast: 2.0%; Pf growth 48h: 4.6%

How did COc1ccc(CNC(=O)C2CCN(C(=O)[C@@H](CC(C)C)NC(=O)OC(C)(C)C)CC2)cc1 do in these assays?
Sm TGR block: 2.4%; Pf growth 96h: -15.6%; SARS PLP yeast: -2.9%; Pf growth 48h: 9.28µM*

How did CCCN[C@@H](C)C(=O)Nc1ccccc1C do in these assays?
Pf growth 96h: -16.7%; Pf growth 48h: -3.6%

What do the screens show for `COC(=O)c1cc2c(cc1NC(=O)c1c(C)nn(-c3ccc(C)cc3)c1-n1cccc1)OCO2`?
Sm TGR block: -5.2%

Results for O=C(NCCC1=CCCCC1)C1CCN(S(=O)(=O)c2cccc3nsnc23)CC1 ?
Sm TGR block: -7.4%; Pf growth 96h: 1.85µM*; SARS PLP yeast: 2.5%; Pf growth 48h: inconclusive

What do the screens show for `COc1cccc(CNC(=O)CCC(=O)N2CC(C)Oc3ccccc32)c1OC` (configuration not stated)?
Sm TGR block: 9.6%; Pf growth 96h: 5.22µM*; SARS PLP yeast: -11.2%; Pf growth 48h: 16.8%

Results for COc1cccc(C2C3=C(CCCC3=O)Nc3nc(-c4cc(OC)c(OC)c(OC)c4)nn32)c1 (configuration not stated) ?
Sm TGR block: -30.5%; Pf growth 96h: inconclusive; SARS PLP yeast: -1.3%; Pf growth 48h: inconclusive

What do the screens show for `COC(=O)CNC(c1ccccc1)c1cc(Br)ccc1NS(=O)(=O)c1ccc(C)cc1` (configuration not stated)?
Sm TGR block: -1.6%; Pf growth 96h: 42.5%; SARS PLP yeast: -26.0%; Pf growth 48h: 11.7µM*

How did CCOC(=O)C1CCN(S(=O)(=O)c2ccc(Br)c(OCC)c2)CC1 do in these assays?
Sm TGR block: -0.7%; Pf growth 96h: 4.65µM*; SARS PLP yeast: -4.1%; Pf growth 48h: 4.8%

Results for Cc1nc(NC(=O)CN2CC(C)OC(C)C2)sc1C(=O)N(C)C (configuration not stated) ?
Sm TGR block: 4.1%; Pf growth 96h: inconclusive; SARS PLP yeast: 0.9%; Pf growth 48h: 1.5%

What do the screens show for `Cc1nc2ccc(NC(=O)c3cccc(S(=O)(=O)N4CC(C)OC(C)C4)c3)cc2s1` (configuration not stated)?
Sm TGR block: -22.7%; Pf growth 96h: 8.28µM*; SARS PLP yeast: 0.5%

How did COc1cccc(OC)c1-c1nn2c(-c3cc(-c4ccccc4)n[nH]3)nnc2s1 do in these assays?
Sm TGR block: 12.6µM*; Pf growth 96h: -20.9%; SARS PLP yeast: -6.3%; Pf growth 48h: 2.08µM*

How did O=C(CN1CCN(C(=O)c2ccccc2)CC1)Nc1cccc(S(=O)(=O)N2CCCC2)c1 do in these assays?
Sm TGR block: -9.1%; Pf growth 96h: inconclusive; SARS PLP yeast: -3.9%; Pf growth 48h: inconclusive

How did O=C(CN1CCN(S(=O)(=O)c2ccccc2)CC1)Nc1ccccc1C(=O)c1ccccc1 do in these assays?
Sm TGR block: -1.6%; Pf growth 96h: 4.65µM*; SARS PLP yeast: -11.4%; Pf growth 48h: 13.1µM*

How did CC(C)NC(=O)c1ccc(N(Cc2ccc(Cl)cc2)S(C)(=O)=O)cc1 do in these assays?
Sm TGR block: -25.5%; Pf growth 96h: 10.4µM*; SARS PLP yeast: 1.6%; Pf growth 48h: -0.7%

Results for O=C(NCc1ccccn1)c1ccc(OC2CCN(Cc3ccccc3)CC2)cc1 ?
Sm TGR block: 69.1%; Pf growth 96h: 62.8%; SARS PLP yeast: -5.7%; Pf growth 48h: -5.5%

What do the screens show for `O=C(NC1CCCCCC1)C1CCN(S(=O)(=O)c2ccccc2)CC1`?
Sm TGR block: 0.9%; Pf growth 96h: 2.94µM*; SARS PLP yeast: 1.2%; Pf growth 48h: -1.0%

Results for COc1ccc(-c2cc(C(=O)N3CC(C)CC(C)C3)c3ccccc3n2)cc1OC (configuration not stated) ?
Sm TGR block: 0.6%; Pf growth 96h: 10.4µM*; SARS PLP yeast: 0.1%; Pf growth 48h: inconclusive

What do the screens show for `COC(=O)C1=C(C)N=C2SC(C#N)=C(N)N2C1c1cc(OC)c(OC)c(OC)c1` (configuration not stated)?
Sm TGR block: -7.9%; Pf growth 96h: inconclusive; SARS PLP yeast: 5.8%; Pf growth 48h: inconclusive

What do the screens show for `CCN(CC)CCCN1C=C2C(=O)C(C)(OC(=O)C3CCCC3)C(=O)C=C2C=C1c1ccsc1` (configuration not stated)?
Sm TGR block: 50.1µM*; Pf growth 96h: inconclusive; SARS PLP yeast: 1.0%; Pf growth 48h: 10.4µM*

How did O=C1CC(c2ccco2)c2ccc3ccccc3c2N1 (configuration not stated) do in these assays?
Sm TGR block: 44.7µM*; Pf growth 96h: inconclusive; SARS PLP yeast: 4.0%; Pf growth 48h: -11.7%

Results for CC(=O)C1=NN(c2ccccc2)C(c2cccs2)N1c1ccccc1 (configuration not stated) ?
Sm TGR block: 4.2%; Pf growth 96h: 4.65µM*; SARS PLP yeast: -6.1%

What do the screens show for `O=C(N/N=C/c1ccccc1)C1CCCN1C(=O)c1cc([N+](=O)[O-])cc([N+](=O)[O-])c1` (configuration not stated)?
Sm TGR block: -22.2%; Pf growth 96h: inconclusive; SARS PLP yeast: -1.2%; Pf growth 48h: -10.2%

How did Cc1[nH]c(=O)[nH]c(=O)c1/C=N/NC(=O)CCNC(=O)OC(C)(C)C do in these assays?
Sm TGR block: 17.3%; Pf growth 96h: 16.7%; SARS PLP yeast: 3.4%; Pf growth 48h: 8.9%

What do the screens show for `O=C(CCN1C(=O)c2ccccc2S1(=O)=O)NCc1ccccc1`?
Sm TGR block: 1.2%; Pf growth 96h: 35.2%; SARS PLP yeast: 2.9%; Pf growth 48h: -25.8%

What do the screens show for `COc1ccc2nc(NCCNC(=S)NCCCN3CCOCC3)c(C#N)cc2c1`?
Sm TGR block: -23.7%; Pf growth 96h: -32.7%[5.75 µM]; SARS PLP yeast: 5.7%; Pf growth 48h: inconclusive

Results for O=C(Nc1ccccc1C(=O)OCc1cc(=O)n2c3c(sc2n1)CCCC3)c1ccc(F)cc1 ?
Sm TGR block: 3.2%

How did O=C(Nc1ccc(C(=O)NCCCN2CCN(c3ccc(F)cc3)CC2)cc1)C1=CSCCO1 do in these assays?
Sm TGR block: -0.9%; Pf growth 96h: 11.7µM*; SARS PLP yeast: 1.0%; Pf growth 48h: inconclusive

How did CCC(C(=O)NCCc1cc(OC)ccc1OC)n1nc(C)c2sc3ccccc3c2c1=O (configuration not stated) do in these assays?
Sm TGR block: 0.6%

What do the screens show for `Cc1ccc(C(=O)OCC(=O)c2c[nH]c3ccccc23)cc1S(=O)(=O)N1CCOCC1`?
Sm TGR block: -0.4%; Pf growth 96h: inconclusive; SARS PLP yeast: -3.6%; Pf growth 48h: inconclusive

Screening data as filed in PubChem BioAssay.
